According to the supplement of paper PMC11732987, “Enantioselective OTUD7B fragment discovery through chemoproteomics screening and high-throughput optimisation” (Communications Chemistry, 2025):

What was measured:
Experiment in all cases: log2 ratio of Biotin-Ahx-Ub-VS probe labelling (fragment/DMSO); higher = less target engagement (more negative = stronger competition), active = hit call of the paper (q ≤ 0.05, log2 ratio ≤ -1)
Conditions in all cases: compound concentration: 200 uM; treatment time: 3 h
USP42 = target: T1, USP42 (UniProt Q9H9J4)
T1 sequence (whole entry): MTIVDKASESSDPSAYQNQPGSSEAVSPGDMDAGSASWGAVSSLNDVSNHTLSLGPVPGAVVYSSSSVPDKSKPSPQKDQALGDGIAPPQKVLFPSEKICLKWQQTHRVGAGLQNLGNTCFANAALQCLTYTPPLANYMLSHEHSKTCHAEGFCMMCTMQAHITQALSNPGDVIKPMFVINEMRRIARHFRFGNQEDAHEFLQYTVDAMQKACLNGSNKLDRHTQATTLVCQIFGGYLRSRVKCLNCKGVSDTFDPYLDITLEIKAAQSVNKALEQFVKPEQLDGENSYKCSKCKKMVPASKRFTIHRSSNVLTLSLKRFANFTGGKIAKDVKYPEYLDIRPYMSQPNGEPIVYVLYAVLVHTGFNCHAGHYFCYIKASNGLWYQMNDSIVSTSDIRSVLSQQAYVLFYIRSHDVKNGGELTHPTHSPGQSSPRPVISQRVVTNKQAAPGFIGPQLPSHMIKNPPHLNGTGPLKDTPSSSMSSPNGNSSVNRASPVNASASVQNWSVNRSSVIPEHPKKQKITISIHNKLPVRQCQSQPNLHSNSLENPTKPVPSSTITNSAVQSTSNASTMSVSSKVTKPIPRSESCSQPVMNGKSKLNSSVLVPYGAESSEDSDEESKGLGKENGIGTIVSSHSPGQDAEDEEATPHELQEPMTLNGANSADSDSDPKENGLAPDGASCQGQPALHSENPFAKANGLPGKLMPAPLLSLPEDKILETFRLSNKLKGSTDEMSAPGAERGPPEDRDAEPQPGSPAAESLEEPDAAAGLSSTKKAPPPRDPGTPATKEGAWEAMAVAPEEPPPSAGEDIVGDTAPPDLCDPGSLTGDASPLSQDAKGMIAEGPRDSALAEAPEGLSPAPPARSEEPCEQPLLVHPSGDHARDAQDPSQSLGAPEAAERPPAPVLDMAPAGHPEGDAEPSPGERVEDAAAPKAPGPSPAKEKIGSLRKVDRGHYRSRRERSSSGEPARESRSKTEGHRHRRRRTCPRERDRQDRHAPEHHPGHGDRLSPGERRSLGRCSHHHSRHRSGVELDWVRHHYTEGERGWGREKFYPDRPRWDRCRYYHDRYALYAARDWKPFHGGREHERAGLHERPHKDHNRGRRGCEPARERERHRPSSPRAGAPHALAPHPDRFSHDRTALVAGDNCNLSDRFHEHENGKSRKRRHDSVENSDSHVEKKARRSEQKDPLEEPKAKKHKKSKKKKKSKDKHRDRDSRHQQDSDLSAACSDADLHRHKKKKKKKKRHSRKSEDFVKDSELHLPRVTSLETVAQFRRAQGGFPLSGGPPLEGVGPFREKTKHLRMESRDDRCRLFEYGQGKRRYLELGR
Outline: (§1)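 HEK293T lysate in Tris/CHAPS/IGEPAL buffer with protease inhibitors (495 µg per sample) was given fragment at 200 µM or vehicle for 3 h, in triplicate. It then received Biotin-Ahx-Ub-VS at 0.5 µM final for 1 h. Labelled DUBs were NeutrAvidin-enriched, digested with LysC and trypsin, and run by diaPASEF LC-MS/MS. Values are average log2 fragment/vehicle ratios by unpaired t-test on global-median-normalised Spectronaut quantities of proteins with ≥2 unique peptides.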

USP46 = USP46 (UniProt P62068)
USP46, sequence (P62068 whole entry): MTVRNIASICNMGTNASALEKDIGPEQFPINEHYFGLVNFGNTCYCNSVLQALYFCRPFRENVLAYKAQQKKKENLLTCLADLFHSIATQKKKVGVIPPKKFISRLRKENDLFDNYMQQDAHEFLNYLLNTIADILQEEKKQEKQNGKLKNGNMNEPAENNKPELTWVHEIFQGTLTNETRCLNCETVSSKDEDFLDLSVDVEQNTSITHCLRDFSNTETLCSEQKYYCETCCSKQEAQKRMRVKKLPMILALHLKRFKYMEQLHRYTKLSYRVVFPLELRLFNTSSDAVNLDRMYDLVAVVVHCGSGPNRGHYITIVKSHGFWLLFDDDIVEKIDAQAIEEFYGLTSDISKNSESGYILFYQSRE
Outline: as §1

USP47 = target: T2, USP47 (UniProt Q96K76)
T2 sequence (whole entry): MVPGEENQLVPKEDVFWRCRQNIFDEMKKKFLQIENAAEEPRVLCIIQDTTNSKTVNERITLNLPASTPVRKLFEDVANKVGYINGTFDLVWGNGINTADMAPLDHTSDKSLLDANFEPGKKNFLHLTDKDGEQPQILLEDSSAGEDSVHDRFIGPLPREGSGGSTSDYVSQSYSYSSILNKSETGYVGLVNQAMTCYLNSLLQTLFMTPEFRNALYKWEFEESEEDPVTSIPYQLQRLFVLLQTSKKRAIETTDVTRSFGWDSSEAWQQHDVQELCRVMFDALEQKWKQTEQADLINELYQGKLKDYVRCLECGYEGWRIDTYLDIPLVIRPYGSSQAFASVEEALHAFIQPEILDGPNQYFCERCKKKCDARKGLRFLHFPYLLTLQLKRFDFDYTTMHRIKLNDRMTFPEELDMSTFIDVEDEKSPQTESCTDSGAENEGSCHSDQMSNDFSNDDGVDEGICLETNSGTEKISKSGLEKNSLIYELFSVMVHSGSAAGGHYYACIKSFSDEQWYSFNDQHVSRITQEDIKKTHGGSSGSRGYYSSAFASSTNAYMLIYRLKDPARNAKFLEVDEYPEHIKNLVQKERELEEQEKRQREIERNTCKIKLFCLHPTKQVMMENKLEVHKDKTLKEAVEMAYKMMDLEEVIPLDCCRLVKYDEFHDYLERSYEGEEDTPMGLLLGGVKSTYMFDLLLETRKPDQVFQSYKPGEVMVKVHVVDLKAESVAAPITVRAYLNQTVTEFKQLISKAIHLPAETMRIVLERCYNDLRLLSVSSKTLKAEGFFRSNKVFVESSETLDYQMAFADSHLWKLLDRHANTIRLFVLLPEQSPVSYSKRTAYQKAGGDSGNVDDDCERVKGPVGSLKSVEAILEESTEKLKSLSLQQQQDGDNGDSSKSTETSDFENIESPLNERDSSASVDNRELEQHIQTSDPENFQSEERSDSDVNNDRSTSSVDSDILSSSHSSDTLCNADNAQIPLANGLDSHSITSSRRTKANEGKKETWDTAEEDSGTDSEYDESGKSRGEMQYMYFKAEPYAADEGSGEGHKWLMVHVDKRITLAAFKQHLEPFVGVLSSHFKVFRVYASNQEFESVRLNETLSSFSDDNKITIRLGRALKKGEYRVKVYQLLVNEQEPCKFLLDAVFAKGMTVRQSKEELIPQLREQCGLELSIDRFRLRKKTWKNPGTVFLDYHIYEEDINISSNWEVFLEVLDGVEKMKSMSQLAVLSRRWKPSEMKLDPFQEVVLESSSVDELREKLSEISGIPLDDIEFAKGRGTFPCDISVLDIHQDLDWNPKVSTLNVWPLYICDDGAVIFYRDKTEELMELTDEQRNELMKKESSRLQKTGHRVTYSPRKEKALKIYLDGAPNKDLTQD
Outline: as §1

USP48 = target: T3, USP48 (UniProt Q86UV5)
T3 sequence (whole entry): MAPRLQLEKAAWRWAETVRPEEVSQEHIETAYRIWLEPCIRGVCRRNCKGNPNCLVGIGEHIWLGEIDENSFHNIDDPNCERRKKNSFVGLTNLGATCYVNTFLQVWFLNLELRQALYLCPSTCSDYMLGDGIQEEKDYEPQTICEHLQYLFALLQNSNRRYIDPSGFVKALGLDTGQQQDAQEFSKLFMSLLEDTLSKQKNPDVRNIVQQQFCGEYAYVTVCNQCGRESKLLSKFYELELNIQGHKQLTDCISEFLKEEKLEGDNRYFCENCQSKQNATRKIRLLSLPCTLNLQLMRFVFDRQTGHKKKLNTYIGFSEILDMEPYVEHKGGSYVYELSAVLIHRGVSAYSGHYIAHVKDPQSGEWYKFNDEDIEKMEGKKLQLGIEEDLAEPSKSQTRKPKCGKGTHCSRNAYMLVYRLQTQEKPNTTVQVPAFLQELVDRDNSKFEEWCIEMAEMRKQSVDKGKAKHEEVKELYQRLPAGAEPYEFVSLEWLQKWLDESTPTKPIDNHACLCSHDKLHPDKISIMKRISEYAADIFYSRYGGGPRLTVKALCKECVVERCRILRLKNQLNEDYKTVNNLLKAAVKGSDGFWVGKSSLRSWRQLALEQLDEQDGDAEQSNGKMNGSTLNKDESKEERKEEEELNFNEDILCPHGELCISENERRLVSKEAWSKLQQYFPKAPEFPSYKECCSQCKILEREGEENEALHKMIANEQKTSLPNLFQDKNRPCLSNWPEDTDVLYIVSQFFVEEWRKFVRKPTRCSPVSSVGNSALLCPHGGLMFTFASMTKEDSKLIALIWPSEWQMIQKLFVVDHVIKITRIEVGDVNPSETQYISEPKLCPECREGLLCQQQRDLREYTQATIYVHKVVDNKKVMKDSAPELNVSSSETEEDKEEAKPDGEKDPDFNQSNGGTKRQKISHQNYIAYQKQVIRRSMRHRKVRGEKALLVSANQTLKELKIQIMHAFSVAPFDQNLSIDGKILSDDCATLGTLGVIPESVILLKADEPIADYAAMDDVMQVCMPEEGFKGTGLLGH
Outline: as §1

USP5 = target: T4, USP5 (UniProt P45974)
T4 sequence (whole entry): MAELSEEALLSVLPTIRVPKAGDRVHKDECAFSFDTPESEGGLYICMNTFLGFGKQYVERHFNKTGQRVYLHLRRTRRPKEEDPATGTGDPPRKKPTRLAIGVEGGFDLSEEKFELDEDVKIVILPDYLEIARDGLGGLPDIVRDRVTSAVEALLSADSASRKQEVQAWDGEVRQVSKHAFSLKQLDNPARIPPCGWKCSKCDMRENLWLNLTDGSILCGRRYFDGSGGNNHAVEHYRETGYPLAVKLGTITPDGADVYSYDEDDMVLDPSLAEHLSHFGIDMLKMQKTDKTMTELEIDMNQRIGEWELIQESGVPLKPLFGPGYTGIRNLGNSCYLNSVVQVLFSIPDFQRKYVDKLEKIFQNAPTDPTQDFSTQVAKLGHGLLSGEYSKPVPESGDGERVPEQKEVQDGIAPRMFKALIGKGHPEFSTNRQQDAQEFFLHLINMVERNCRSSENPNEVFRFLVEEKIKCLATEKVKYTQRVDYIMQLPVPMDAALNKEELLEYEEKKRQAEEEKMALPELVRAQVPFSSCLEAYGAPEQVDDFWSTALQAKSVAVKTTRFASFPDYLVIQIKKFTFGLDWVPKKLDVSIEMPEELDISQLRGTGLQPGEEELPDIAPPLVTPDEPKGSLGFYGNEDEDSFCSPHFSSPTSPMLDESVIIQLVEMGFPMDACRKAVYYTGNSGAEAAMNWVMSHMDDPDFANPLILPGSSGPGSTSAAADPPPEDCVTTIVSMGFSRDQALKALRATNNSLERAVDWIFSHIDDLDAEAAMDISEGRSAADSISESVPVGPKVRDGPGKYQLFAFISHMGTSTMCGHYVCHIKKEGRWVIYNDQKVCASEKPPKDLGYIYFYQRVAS
Outline: as §1

USP54 = USP54 (UniProt Q70EL1)
USP54, sequence (Q70EL1 whole entry): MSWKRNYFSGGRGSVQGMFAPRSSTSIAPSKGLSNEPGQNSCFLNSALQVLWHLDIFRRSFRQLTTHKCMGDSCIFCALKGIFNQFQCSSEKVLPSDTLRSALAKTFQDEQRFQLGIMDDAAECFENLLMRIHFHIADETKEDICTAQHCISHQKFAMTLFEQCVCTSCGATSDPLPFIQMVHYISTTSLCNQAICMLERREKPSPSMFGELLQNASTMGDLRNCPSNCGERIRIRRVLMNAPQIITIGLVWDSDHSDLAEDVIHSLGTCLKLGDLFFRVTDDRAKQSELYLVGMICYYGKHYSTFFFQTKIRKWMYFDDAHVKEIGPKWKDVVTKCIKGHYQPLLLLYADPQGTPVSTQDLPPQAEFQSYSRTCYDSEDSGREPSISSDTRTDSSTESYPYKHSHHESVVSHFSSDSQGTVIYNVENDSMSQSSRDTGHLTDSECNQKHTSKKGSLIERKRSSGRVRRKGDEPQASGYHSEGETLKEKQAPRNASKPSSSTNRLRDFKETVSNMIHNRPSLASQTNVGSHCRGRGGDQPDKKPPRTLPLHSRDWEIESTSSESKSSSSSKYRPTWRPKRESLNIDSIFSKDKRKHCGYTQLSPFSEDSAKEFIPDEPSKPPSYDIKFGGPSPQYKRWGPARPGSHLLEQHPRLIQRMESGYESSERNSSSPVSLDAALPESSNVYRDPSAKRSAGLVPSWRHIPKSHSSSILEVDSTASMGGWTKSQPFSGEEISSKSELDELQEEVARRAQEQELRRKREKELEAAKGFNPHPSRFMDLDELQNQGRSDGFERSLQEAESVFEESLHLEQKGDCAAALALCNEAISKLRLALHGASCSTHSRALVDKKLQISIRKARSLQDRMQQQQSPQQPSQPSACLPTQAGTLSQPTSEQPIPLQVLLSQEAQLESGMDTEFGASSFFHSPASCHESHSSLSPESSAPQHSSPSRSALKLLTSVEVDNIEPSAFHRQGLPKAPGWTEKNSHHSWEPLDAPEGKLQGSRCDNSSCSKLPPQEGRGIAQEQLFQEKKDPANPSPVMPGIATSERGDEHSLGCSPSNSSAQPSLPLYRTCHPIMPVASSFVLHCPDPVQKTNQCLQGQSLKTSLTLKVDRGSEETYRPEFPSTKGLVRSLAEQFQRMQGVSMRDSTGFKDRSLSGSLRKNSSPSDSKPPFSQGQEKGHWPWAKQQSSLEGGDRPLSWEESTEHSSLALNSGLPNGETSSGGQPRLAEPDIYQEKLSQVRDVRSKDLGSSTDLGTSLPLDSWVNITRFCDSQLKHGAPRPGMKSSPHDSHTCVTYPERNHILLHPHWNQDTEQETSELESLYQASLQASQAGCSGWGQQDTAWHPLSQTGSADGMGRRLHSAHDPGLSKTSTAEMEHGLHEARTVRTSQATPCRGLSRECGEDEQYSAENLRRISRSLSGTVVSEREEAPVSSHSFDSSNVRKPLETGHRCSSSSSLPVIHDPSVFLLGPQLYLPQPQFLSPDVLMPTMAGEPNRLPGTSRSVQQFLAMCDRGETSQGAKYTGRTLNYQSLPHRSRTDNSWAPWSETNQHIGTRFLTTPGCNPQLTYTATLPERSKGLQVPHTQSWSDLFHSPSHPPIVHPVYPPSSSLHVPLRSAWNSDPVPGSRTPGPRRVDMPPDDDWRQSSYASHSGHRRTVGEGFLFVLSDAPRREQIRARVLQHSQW
Outline: as §1

USP7 = USP7 (UniProt Q93009)
Outline: as §1

USP8 = target: T5, USP8 (UniProt P40818)
T5 sequence (whole entry): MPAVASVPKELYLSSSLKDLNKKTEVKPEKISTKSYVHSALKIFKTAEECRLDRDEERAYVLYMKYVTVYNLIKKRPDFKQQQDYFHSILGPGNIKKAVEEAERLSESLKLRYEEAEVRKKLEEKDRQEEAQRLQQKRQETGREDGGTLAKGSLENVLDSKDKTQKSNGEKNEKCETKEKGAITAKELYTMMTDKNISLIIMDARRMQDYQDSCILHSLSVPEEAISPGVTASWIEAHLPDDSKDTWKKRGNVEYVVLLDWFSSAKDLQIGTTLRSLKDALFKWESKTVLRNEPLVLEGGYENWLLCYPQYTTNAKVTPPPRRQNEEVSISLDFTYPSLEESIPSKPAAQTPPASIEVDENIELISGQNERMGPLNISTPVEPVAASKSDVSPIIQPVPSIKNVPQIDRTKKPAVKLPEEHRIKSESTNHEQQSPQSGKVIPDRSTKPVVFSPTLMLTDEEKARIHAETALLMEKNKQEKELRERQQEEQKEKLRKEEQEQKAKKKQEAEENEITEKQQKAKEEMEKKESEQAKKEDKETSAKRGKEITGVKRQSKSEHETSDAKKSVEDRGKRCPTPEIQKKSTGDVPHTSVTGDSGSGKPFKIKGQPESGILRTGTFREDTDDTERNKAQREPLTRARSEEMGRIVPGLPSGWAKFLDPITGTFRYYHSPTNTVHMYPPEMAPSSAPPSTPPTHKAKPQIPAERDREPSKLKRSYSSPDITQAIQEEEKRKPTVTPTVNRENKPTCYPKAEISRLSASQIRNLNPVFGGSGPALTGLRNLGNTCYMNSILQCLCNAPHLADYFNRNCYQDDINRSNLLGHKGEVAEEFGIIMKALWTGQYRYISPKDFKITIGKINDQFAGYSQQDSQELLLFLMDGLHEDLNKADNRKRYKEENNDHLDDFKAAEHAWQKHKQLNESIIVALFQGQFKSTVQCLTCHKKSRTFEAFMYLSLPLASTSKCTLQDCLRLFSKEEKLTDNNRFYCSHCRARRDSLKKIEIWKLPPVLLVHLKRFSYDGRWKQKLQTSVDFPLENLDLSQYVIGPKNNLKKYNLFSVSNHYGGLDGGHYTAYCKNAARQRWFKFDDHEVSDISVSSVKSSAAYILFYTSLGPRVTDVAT
Outline: as §1

USP9X = USP9X (UniProt Q93008)
USP9X, sequence (Q93008 whole entry): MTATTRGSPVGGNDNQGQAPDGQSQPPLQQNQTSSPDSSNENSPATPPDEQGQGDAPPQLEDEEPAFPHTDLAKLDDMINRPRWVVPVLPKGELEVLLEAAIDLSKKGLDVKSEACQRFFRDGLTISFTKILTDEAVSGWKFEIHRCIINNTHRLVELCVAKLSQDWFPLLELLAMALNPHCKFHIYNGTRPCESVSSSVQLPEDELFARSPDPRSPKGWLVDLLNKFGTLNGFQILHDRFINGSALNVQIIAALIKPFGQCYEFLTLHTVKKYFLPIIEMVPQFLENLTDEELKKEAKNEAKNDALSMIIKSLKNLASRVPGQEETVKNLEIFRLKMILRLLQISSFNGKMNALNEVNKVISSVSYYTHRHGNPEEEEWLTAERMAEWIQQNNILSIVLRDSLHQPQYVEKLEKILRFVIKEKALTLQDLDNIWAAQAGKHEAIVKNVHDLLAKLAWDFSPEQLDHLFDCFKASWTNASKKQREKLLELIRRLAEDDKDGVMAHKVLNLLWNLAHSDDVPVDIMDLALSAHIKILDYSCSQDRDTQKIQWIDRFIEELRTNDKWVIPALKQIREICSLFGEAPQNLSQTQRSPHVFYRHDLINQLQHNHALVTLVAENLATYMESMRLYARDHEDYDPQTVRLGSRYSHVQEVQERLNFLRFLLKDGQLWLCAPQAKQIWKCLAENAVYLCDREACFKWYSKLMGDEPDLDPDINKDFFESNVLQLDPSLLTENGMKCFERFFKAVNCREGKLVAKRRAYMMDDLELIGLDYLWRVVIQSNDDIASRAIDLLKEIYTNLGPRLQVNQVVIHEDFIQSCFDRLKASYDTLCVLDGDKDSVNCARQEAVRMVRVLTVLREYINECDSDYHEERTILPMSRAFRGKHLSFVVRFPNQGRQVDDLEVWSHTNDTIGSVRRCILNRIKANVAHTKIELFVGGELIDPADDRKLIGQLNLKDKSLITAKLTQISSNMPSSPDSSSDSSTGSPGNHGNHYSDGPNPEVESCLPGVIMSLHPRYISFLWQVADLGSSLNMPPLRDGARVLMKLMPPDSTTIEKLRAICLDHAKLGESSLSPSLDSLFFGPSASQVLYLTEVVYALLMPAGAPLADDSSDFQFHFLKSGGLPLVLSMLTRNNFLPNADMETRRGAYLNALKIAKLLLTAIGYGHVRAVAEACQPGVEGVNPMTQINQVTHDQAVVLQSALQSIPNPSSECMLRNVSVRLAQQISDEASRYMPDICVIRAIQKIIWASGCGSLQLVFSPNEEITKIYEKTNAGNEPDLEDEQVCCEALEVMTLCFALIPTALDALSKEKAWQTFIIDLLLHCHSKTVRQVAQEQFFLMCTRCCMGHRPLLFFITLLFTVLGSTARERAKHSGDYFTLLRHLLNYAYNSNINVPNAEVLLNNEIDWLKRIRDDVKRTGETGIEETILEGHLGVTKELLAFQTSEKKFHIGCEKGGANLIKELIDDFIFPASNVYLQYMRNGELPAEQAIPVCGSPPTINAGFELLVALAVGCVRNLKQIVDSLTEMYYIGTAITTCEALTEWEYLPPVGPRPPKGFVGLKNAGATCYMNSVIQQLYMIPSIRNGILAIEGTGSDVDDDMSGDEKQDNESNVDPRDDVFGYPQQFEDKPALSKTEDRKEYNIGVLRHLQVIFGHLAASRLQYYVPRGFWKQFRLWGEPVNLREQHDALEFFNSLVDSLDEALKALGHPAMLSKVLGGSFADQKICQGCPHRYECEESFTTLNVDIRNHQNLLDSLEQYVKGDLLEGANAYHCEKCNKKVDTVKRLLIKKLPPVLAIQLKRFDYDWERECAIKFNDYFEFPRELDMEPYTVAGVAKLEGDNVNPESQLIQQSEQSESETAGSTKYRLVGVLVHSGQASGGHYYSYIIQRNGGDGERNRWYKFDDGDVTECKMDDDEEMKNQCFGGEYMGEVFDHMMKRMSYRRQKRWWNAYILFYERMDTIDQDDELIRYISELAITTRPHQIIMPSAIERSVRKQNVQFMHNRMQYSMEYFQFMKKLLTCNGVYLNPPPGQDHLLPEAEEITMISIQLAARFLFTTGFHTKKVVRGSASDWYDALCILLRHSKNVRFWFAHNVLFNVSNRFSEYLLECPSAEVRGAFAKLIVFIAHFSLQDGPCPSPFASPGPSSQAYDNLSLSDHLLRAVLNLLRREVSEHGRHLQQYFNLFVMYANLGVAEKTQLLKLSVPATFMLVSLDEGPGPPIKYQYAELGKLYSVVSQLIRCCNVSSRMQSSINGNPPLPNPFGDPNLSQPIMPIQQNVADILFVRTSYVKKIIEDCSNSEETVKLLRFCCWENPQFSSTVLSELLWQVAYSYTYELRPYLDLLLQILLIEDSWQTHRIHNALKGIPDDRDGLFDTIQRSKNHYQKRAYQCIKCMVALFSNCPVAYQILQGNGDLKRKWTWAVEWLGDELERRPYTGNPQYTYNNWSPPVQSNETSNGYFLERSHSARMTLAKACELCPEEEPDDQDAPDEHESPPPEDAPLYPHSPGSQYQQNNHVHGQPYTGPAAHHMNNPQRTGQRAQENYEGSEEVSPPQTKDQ
Outline: as §1

UniProt O00487 = target: UniProt O00487
UniProt O00487, sequence (O00487 whole entry): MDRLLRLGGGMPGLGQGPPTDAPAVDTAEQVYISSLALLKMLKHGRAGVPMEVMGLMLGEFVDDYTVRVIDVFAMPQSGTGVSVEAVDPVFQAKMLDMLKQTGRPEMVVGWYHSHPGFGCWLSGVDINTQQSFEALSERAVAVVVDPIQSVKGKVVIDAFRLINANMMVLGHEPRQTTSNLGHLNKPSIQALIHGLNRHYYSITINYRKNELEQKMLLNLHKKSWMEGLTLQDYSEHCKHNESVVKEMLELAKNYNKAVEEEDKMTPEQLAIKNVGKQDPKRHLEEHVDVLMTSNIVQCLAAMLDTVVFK
Outline: as §1

Measured: log2 ratio of Biotin-Ahx-Ub-VS probe labelling

Cl.O=C(CCl)NCc1ccnc(Oc2ccccc2F)c1
inactive: USP42 -0.336 | USP46 0.0702 | USP47 -0.71 | USP48 -0.278 | USP5 0.126 | USP54 0.365 | USP7 -0.357 | USP8 -0.181 | USP9X -0.17 | UniProt O00487 0.13
